Values without a mark were called inactive. The source made the active and inactive calls.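 Rule for the calls, unless noted: active = compound that reduces growth-factor-driven endothelial tube area in a mixed cell culture, no cutoff stated; inactive = the rest.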

A short description of test [1]: stimulators of insulin release from INS-1E, primary screen, cell-based, 5 mM glucose, NPC library (AID 1117329;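 active = compound raises insulin release from rat beta cells at 5 mM glucose, no numeric limit stated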; note: reference of the scale not given here). Particulars: rat INS-1E insulin secretion, at 10 µM, stronger effect = higher value.
The nature of test [2]: growth inhibition of GSK3B-pretreated HCT116 cells – cell-based, CellTiter-Glo, 0.2 to 20 µM (AID 1117336;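 active = compounds lowering colon cancer cell viability after pretreatment blocking the GSK3B kinase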). The settings on record: HCT116 viability after GSK3B inhibitor, at 20 µM, stronger effect = higher value.
A short description of test [3]: inhibition of endothelial tube formation, primary screen, imaging, VEGF stimulated, CD31 staining, tube area, NPC library (AID 1117340). Particulars: VEGF-stimulated ADSC/ECFC co-culture, at 10 µM, stronger effect = higher value.
Test [4] in a line: GLP1 release stimulators, primary, NCI-H716, NPC library (AID 1117341;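 active = compound raises GLP1 secretion from the human gut endocrine cells, with no numeric limit stated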; note: reference of the scale not given here). Particulars: NCI-H716 cells, at 10 µM, stronger effect = higher value.
Test [5] can be described thus: HCT116 colon cancer cell growth inhibition, primary screen, CellTiter-Glo luminescence, NPC library (AID 1117342;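 active = compounds that lower survival of HCT116 colon cancer cells in the luminescence readout, no numeric limit stated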). Particulars: at 20 µM (top of the series).
Test [6] in a line: reduced SW480 viability measured with CellTiter-Glo, NPC library, primary (AID 1117343;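 active = compounds that lower viability of the colon cancer cells in the luminescence readout, with no numeric limit stated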). The settings on record: CellTiter-Glo luminescence; at 20 µM (top of the series).
Test [7] can be described thus: NPC library primary testing for decreased DLD-1 cell viability via CellTiter-Glo (AID 1117346;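 active = compounds that lower survival of DLD-1 colon cancer cells in the luminescence readout, no cutoff given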). Particulars: DLD-1 viability, CellTiter-Glo luminescence; at 20 µM (top of the series).
Test [8] addresses 6-phosphogluconate dehydrogenase, decarboxylating (Homo sapiens) (UniProt P52209). Put plainly: inhibition of human phosphogluconate dehydrogenase – biochemical, recombinant enzyme, NADPH absorbance, primary screen (AID 1159550;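 active = at least 20% inhibition of 6-phosphogluconate dehydrogenase activity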). The settings on record: recombinant 6PGD, NADPH absorbance 341 nm; at 10 µM; stronger effect = higher value.

Sequence of 6-phosphogluconate dehydrogenase, decarboxylating (Homo sapiens) (P52209 whole entry, looked up): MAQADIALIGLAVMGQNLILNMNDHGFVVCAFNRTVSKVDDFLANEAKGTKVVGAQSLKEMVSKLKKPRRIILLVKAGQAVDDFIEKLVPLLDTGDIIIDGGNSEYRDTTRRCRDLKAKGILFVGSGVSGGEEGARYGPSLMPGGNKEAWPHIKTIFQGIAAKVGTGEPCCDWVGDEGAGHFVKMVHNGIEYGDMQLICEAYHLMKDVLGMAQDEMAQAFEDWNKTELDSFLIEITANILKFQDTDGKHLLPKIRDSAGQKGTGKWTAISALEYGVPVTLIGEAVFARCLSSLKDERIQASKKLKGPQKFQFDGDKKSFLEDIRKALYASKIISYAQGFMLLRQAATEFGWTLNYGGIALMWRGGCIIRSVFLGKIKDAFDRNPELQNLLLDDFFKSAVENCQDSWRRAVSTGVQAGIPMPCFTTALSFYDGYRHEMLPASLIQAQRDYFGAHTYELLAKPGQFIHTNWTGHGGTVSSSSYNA

As for `NC(N)=NCCN1CCCCCCC1`, in test [1], the insulin secretion stimulation was -1.2%. In addition, in test [2], the viability decrease was 1.25%. The tube area decrease in test [3] was 3.7%. In addition, the GLP1 secretion stimulation in test [4] was -0.1%. For the same compound, in test [5], the inhibition of viability is 30%. The viability decrease (inhibition) was -11.2% in test [6] and 23.4% in test [7]. The inhibition in test [8] is 10.5%.

As for `CCOC(=O)[C@H](CCc1ccccc1)N[C@@H](C)C(=O)N1CCC[C@H]1C(=O)O`, in test [1], the insulin secretion stimulation is 0.7%. The viability decrease in test [2] is 1.3%. Moreover, the tube area decrease in test [3] was -1.3%. Further, the GLP1 secretion stimulation in test [4] is 19.8%. The inhibition of viability in test [5] is -3.77%. Besides, the viability decrease (inhibition) in test [6] is 12.5%; in test [7], 3.4%. In addition, the inhibition in test [8] is -2.48%.

For `CCOC(=O)c1ccc(N)cc1`, the insulin secretion stimulation in test [1] is -1%. The viability decrease in test [2] was 5.65%. Further, in test [3], the tube area decrease was 4%. Further, in test [4], the GLP1 secretion stimulation is -0.6%. Moreover, the inhibition of viability in test [5] is 7.6%. Also, the viability decrease (inhibition) in test [6] was 87.8% (active); in test [7], 18.2%. Moreover, in test [8], the inhibition is -17.7%.

In the case of `Oc1c(I)cc(I)c2cccnc12`, in test [1], the insulin secretion stimulation was 0.55%. Moreover, in test [2], the viability decrease was 102% (active). For the same compound, the tube area decrease in test [3] is 108% (active). Further, the GLP1 secretion stimulation in test [4] is -3.1%. Moreover, in test [5], the inhibition of viability is 89.9% (active). For the same compound, the viability decrease (inhibition) in test [6] is 147% (active); in test [7], 96.2% (active). Also, the inhibition in test [8] is -4.02%.

For the compound `C#CCN(C)Cc1ccccc1`, the insulin secretion stimulation in test [1] is 4.5%. Moreover, the viability decrease in test [2] is 23.6%. The tube area decrease in test [3] was 3.1%. The GLP1 secretion stimulation in test [4] is 2.3%. Further, the inhibition of viability in test [5] was 2.23%. Also, the viability decrease (inhibition) in test [6] is -22.7%; in test [7], 2.6%. Moreover, in test [8], the inhibition was 0.126%.

As for `CS(=O)(=O)c1ccc([C@@H](O)[C@@H](CO)NC(=O)C(Cl)Cl)cc1`, in test [1], the insulin secretion stimulation was 1%. For the same compound, the viability decrease in test [2] is -30.5%. Moreover, the tube area decrease in test [3] is 42.1% (active). Besides, the GLP1 secretion stimulation in test [4] was 0.4%. Further, the inhibition of viability in test [5] is 2%. Also, the viability decrease (inhibition) in test [6] was -9.6%; in test [7] it was -4%. In addition, the inhibition in test [8] is -8.02%.

`O=C1C(O)=C(O)C(=O)C(O)=C1O`: the insulin secretion stimulation in test [1] is 1.9%. The viability decrease in test [2] is -21%. Also, in test [3], the tube area decrease was -10.5%. Further, the GLP1 secretion stimulation in test [4] is -1.5%. Further, the inhibition of viability in test [5] was -0.4%. The viability decrease (inhibition) in test [6] is 27.9%; in test [7] it was 23.1%. Also, the inhibition in test [8] was 10.5%.

In the case of `C[C@]12CCC(=O)C=C1CC[C@@H]1[C@@H]2[C@@H](O)C[C@@]2(C)[C@H]1CC[C@]2(O)C(=O)COP(=O)(O)O`, the insulin secretion stimulation in test [1] was 1.8%. The viability decrease in test [2] was -2.5%. For the same compound, the tube area decrease in test [3] is -8.4%. In addition, the GLP1 secretion stimulation in test [4] is -1%. Moreover, the inhibition of viability in test [5] is -7.2%. The figures for the viability decrease (inhibition) in test [6] and in test [7] were -5.9% (active) and -10.7%, respectively. In addition, in test [8], the inhibition was 7.31%.

As to `CNC[C@H](O)c1ccc(O)c(O)c1`, the insulin secretion stimulation in test [1] was -2.3%. For the same compound, in test [2], the viability decrease is 31.1%. Further, the tube area decrease in test [3] is -5.3%. Also, the GLP1 secretion stimulation in test [4] was 2.1%. For the same compound, the inhibition of viability in test [5] is -7.2%. In addition, the viability decrease (inhibition) was 64.8% (active) in test [6] and 23.9% in test [7]. Also, the inhibition in test [8] is -1.63%.

Turning to `CCN(CC)C(C)CN1c2ccccc2Sc2ccccc21` (stereo unspecified), the insulin secretion stimulation in test [1] was 7.3% (active). Moreover, in test [2], the viability decrease was -28.5%. For the same compound, in test [3], the tube area decrease was 25%. Further, in test [4], the GLP1 secretion stimulation was 4.8%. Also, the inhibition of viability in test [5] is 69.2% (active). Also, the viability decrease (inhibition) in test [6] was 109% (active); in test [7] it was 76.9% (active). In addition, the inhibition in test [8] was -5.57%.

Consider `O=C(OCC(O)CO)c1ccccc1Nc1ccnc2cc(Cl)ccc12` (stereo unspecified), for which, in test [1], the insulin secretion stimulation is 6.1%. For the same compound, in test [2], the viability decrease is 53.3% (active). Besides, the tube area decrease in test [3] is -3.6%. For the same compound, the GLP1 secretion stimulation in test [4] was -2.3%. Also, in test [5], the inhibition of viability was 38.5%. For the same compound, the viability decrease (inhibition) in test [6] was 53.8% (active); in test [7], 6.3%. Further, the inhibition in test [8] is 11.2%.

In the case of `Cn1c(=O)c2c(ncn2C)n(C)c1=O`, the insulin secretion stimulation in test [1] was 4.3%. Besides, the viability decrease in test [2] was -1.7%. Also, the tube area decrease in test [3] was 16.4%. Moreover, in test [4], the GLP1 secretion stimulation is -0.2%. Moreover, the inhibition of viability in test [5] is -8.8%. Also, the viability decrease (inhibition) was -11.7% in test [6] and 7.2% in test [7]. Besides, the inhibition in test [8] is 8.55%.

On to `CCCCOc1ccc(OCCCN2CCOCC2)cc1`, for which, in test [1], the insulin secretion stimulation is 0.6%. Further, the viability decrease in test [2] was -10.8%. For the same compound, the tube area decrease in test [3] is 15.4%. In test [4], the GLP1 secretion stimulation was -1.7%. Besides, the inhibition of viability in test [5] was 24.8%. Besides, the viability decrease (inhibition) in test [6] was 46.8%; in test [7], 22.7%. In addition, in test [8], the inhibition was -17.9%.

As to `CCOc1ccc(Cc2nccc3cc(OCC)c(OCC)cc23)cc1OCC`, the insulin secretion stimulation in test [1] was 1.2%. Further, in test [2], the viability decrease is -83%. Moreover, the tube area decrease in test [3] was 39.2%. Further, the GLP1 secretion stimulation in test [4] was 4.1%. Also, the inhibition of viability in test [5] is 69.1% (active). The viability decrease (inhibition) in test [6] was 97.9% (active); in test [7], 62.3% (active). Also, in test [8], the inhibition was -5.46%.

Take `COCCc1ccc(OCC(O)CNC(C)C)cc1` (stereo unspecified): in test [1], the insulin secretion stimulation is 5.6%. Also, in test [2], the viability decrease is -27.4%. Moreover, in test [3], the tube area decrease was -8.1%. Moreover, in test [4], the GLP1 secretion stimulation was -3.5%. In test [5], the inhibition of viability is 12.1%. The viability decrease (inhibition) in test [6] was 17.2%; in test [7], -6.3%. Further, in test [8], the inhibition was -13.3%.

For the compound `C=CC(N)CCC(=O)O` (stereo unspecified), the insulin secretion stimulation in test [1] was 1.4%. For the same compound, the viability decrease in test [2] is -25.5%. Also, in test [3], the tube area decrease is -14.9%. For the same compound, the GLP1 secretion stimulation in test [4] was -0.9%. Also, in test [5], the inhibition of viability was 10.9%. Also, the viability decrease (inhibition) in test [6] is -15.3%; in test [7] it was -6.8%. Also, the inhibition in test [8] was -0.693%.

Consider `Cc1ccccc1N1C(=O)c2cc(S(N)(=O)=O)c(Cl)cc2NC1C` (stereo unspecified), for which the insulin secretion stimulation in test [1] is 1.1%. In test [2], the viability decrease was -5.6%. In addition, the tube area decrease in test [3] is -5.3%. Besides, in test [4], the GLP1 secretion stimulation was -1.9%. The inhibition of viability in test [5] is 0.8%. Moreover, the values for the viability decrease (inhibition) in test [6] and in test [7] were -18.3% and -5.3%, respectively. In addition, in test [8], the inhibition was -11.8%.

The record behind these values is PubChem BioAssay.
